# According to PubChem BioAssay (NCI):
# Compounds without any hit were thinned out: in the full panel of roughly 79,000, 15% have a hit. Unmarked numbers belong to inactive results. The source made the active and inactive calls. Rule as the data show it: active = growth inhibition above about 70%; inactive = the rest.
# Assays:
# [1] = NCI Yeast Anticancer Drug Screen. Data for the rad52 strain (AID 147);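 also: 0% = growth of vehicle-treated control cultures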; details: S. cerevisiae rad52 mutant growth inhibition, active compounds read high
# In short: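 Inhibition of yeast growth, referenced to vehicle controls, was the measured output for a strain with defective DNA damage repair.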
# [2] = NCI Yeast Anticancer Drug Screen. Data for the wt1 strain (AID 149);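 also: 0% = growth of vehicle-treated wt1 cultures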; details: S. cerevisiae wt1 strain (SPY 50644) growth inhibition, active compounds read high
# In short: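 Using yeast strain wt1, compound-induced growth inhibition was determined against vehicle-treated cultures.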
# [3] = NCI Yeast Anticancer Drug Screen. Data for the rad50EPP+ strain (AID 151);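 also: 0% = growth of vehicle-treated control cultures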; details: S. cerevisiae rad50 mutant strain, active compounds read high
# In short: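 Genetically defined yeast (rad50EPP+, DNA damage repair alteration) is grown with compound, and inhibition of growth is expressed relative to vehicle-treated controls.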
# [4] = NCI Yeast Anticancer Drug Screen. Data for the mgt1 strain (AID 153); details: S. cerevisiae mgt1 mutant growth inhibition, active compounds read high
# In short: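 In the mgt1 strain, test compounds were added and growth inhibition was determined relative to vehicle-treated controls.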
# [5] = NCI Yeast Anticancer Drug Screen. Data for the rad50 strain (AID 155);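 also: 0% = growth of vehicle-only cultures of the same strain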; details: S. cerevisiae rad50 strain growth inhibition, active compounds read high
# In short: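 Relative growth inhibition (compound vs vehicle) was measured in yeast with a defined repair-gene alteration.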
# [6] = NCI Yeast Anticancer Drug Screen. Data for the mec2-1 strain (AID 157); details: S. cerevisiae mec2-1 strain, active compounds read high
# In short: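 Each compound was tested on mec2-1 yeast, a strain altered in DNA damage repair or cell cycle control. Growth inhibition is reported relative to vehicle.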
# [7] = NCI Yeast Anticancer Drug Screen. Data for the rad14 strain (AID 159);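 also: 0% = growth of vehicle-treated control cultures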; details: S. cerevisiae rad14 strain growth inhibition, active compounds read high
# In short: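 Screen for anticancer potential: a yeast strain altered in DNA damage repair is grown with compound, and reduced growth is quantified against vehicle controls.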
# [8] = NCI Yeast Anticancer Drug Screen. Data for the sgs1 mgt1 strain (AID 161);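 also: 0% = growth of cultures given vehicle only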; details: S. cerevisiae sgs1 mgt1 strain, active compounds read high
# In short: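 Mutant yeast exposed to compound; growth scored against vehicle-only wells.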
# [9] = NCI Yeast Anticancer Drug Screen. Data for the CLN2oe strain (AID 163);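 also: 0% = growth of vehicle-only control cultures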; details: S. cerevisiae CLN2oe strain, active compounds read high
# In short: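 First, the altered yeast strain was treated with each compound; second, its growth was measured; finally, inhibition was derived by comparison with vehicle controls.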
# [10] = NCI Yeast Anticancer Drug Screen. Data for the cln2 rad14 strain (AID 165);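 also: 0% = growth equal to vehicle treated cultures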; details: S. cerevisiae cln2 rad14 strain, active compounds read high
# In short: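 Test compounds were added to cln2 rad14 yeast cultures; inhibition of growth was then determined by comparison with vehicle treatment.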
# [11] = NCI Yeast Anticancer Drug Screen. Data for the bub3 strain (AID 167); details: S. cerevisiae bub3 mutant strain, active compounds read high
# In short: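 Screening used yeast with an engineered genetic alteration affecting cell cycle control. Compound-exposed cultures were compared with vehicle cultures, and reduced growth was taken as inhibition.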
# [12] = NCI Yeast Anticancer Drug Screen. Data for the wt2 strain (AID 169);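 also: 0% = growth of vehicle-treated yeast cultures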; details: S. cerevisiae wt2 strain growth inhibition, active compounds read high
# In short: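 The panel's yeast strains carry defined changes in DNA repair or cell cycle genes. Each strain is grown with compound, and growth loss is scored relative to vehicle.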
# [13] = NCI Yeast Anticancer Drug Screen. Data for the mlh1 strain (AID 171);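 also: 0% = growth of vehicle-treated control cultures of the same strain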; details: S. cerevisiae mlh1 strain growth inhibition, active compounds read high
# In short: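 Inhibition values reflect reduced yeast growth in the presence of compound, referenced to vehicle controls, using a strain chosen for its alteration in DNA repair or cell cycle control.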
# [14] = NCI Yeast Anticancer Drug Screen. Data for the sgs1 strain (AID 173);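 also: 0% = growth of vehicle-only control cultures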; details: S. cerevisiae sgs1 mutant, active compounds read high
# In short: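 Vehicle-treated cultures served as reference for growth inhibition of a yeast strain altered in DNA damage repair or cell cycle control after compound exposure.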
# [15] = NCI Yeast Anticancer Drug Screen. Data for the mlh1 rad18 strain (AID 175); details: S. cerevisiae mlh1 rad18 strain growth inhibition, active compounds read high
# In short: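 Inhibition values reflect reduced growth of mutant yeast versus vehicle-treated controls following compound exposure; the mutations affect DNA damage repair.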
# [16] = NCI Yeast Anticancer Drug Screen. Data for the rad18 strain (AID 177); details: S. cerevisiae rad18 mutant growth inhibition, active compounds read high
# In short: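 Steps: expose repair-mutant yeast to compound; measure growth; express as inhibition relative to vehicle control.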
# [17] = at 5.0 µM (retest, dose inferred, filed as 0.5)
# [18] = at 50.0 µM (retest, dose inferred, filed as 5.0)
smiles,measurement,setting,value
N#CC(C(=O)Nc1ccccc1)C1=C(Cl)C(=O)c2ccccc2C1=O (stereo not drawn),growth inhibition,[1]; at 1.2 µM,7%
same,growth inhibition,[1]; at 3.7 µM,57%
same,growth inhibition,[1]; at 11.0 µM,98% (active)
same,growth inhibition,[1]; at 33.0 µM,98% (active)
same,growth inhibition,[1]; at 100.0 µM,97% (active)
same,growth inhibition,[2]; at 1.2 µM,-23%
same,growth inhibition,[2]; at 3.7 µM,12%
same,growth inhibition,[2]; at 11.0 µM,95% (active)
same,growth inhibition,[2]; at 33.0 µM,97% (active)
same,growth inhibition,[2]; at 100.0 µM,96% (active)
same,growth inhibition,[3]; at 1.2 µM,13%
same,growth inhibition,[3]; at 3.7 µM,43%
same,growth inhibition,[3]; at 11.0 µM,97% (active)
same,growth inhibition,[3]; at 33.0 µM,97% (active)
same,growth inhibition,[3]; at 100.0 µM,96% (active)
same,growth inhibition,[4]; at 1.2 µM,23%
same,growth inhibition,[4]; at 3.7 µM,6%
same,growth inhibition,[4]; at 11.0 µM,98% (active)
same,growth inhibition,[4]; at 33.0 µM,97% (active)
same,growth inhibition,[4]; at 100.0 µM,97% (active)
same,growth inhibition,[5]; at 1.2 µM,4%
same,growth inhibition,[5]; at 3.7 µM,38%
same,growth inhibition,[5]; [17],9%
same,growth inhibition,[5]; at 11.0 µM,97% (active)
same,growth inhibition,[5]; at 33.0 µM,97% (active)
same,growth inhibition,[5]; [18],98% (active)
same,growth inhibition,[5]; at 50.0 µM,91.8% (active)
same,growth inhibition,[5]; at 100.0 µM,96% (active)
same,growth inhibition,[6]; at 1.2 µM,-8%
same,growth inhibition,[6]; at 3.7 µM,73% (active)
same,growth inhibition,[6]; [17],73% (active)
same,growth inhibition,[6]; at 11.0 µM,98% (active)
same,growth inhibition,[6]; at 33.0 µM,97% (active)
same,growth inhibition,[6]; [18],99% (active)
same,growth inhibition,[6]; at 50.0 µM,93% (active)
same,growth inhibition,[6]; at 100.0 µM,96% (active)
same,growth inhibition,[7]; at 1.2 µM,-26%
same,growth inhibition,[7]; at 3.7 µM,42%
same,growth inhibition,[7]; at 11.0 µM,98% (active)
same,growth inhibition,[7]; at 33.0 µM,97% (active)
same,growth inhibition,[7]; at 100.0 µM,95% (active)
same,growth inhibition,[8]; [17],8%
same,growth inhibition,[8]; [18],98% (active)
same,growth inhibition,[8]; at 50.0 µM,93.1% (active)
same,growth inhibition,[9]; at 1.2 µM,4%
same,growth inhibition,[9]; at 3.7 µM,45%
same,growth inhibition,[9]; at 11.0 µM,98% (active)
same,growth inhibition,[9]; at 33.0 µM,97% (active)
same,growth inhibition,[9]; at 100.0 µM,96% (active)
same,growth inhibition,[10]; [17],53%
same,growth inhibition,[10]; [18],98% (active)
same,growth inhibition,[10]; at 50.0 µM,91.8% (active)
same,growth inhibition,[11]; at 1.2 µM,-49%
same,growth inhibition,[11]; at 3.7 µM,-5%
same,growth inhibition,[11]; [17],62%
same,growth inhibition,[11]; at 11.0 µM,97% (active)
same,growth inhibition,[11]; at 33.0 µM,97% (active)
same,growth inhibition,[11]; [18],98% (active)
same,growth inhibition,[11]; at 50.0 µM,92% (active)
same,growth inhibition,[11]; at 100.0 µM,95% (active)
same,growth inhibition,[12]; at 1.2 µM,-3%
same,growth inhibition,[12]; at 3.7 µM,26%
same,growth inhibition,[12]; at 11.0 µM,95% (active)
same,growth inhibition,[12]; at 33.0 µM,97% (active)
same,growth inhibition,[12]; at 100.0 µM,95% (active)
same,growth inhibition,[13]; at 1.2 µM,-3%
same,growth inhibition,[13]; at 3.7 µM,41%
same,growth inhibition,[13]; at 11.0 µM,98% (active)
same,growth inhibition,[13]; at 33.0 µM,97% (active)
same,growth inhibition,[13]; at 100.0 µM,97% (active)
same,growth inhibition,[14]; at 1.2 µM,8%
same,growth inhibition,[14]; at 3.7 µM,41%
same,growth inhibition,[14]; at 11.0 µM,96% (active)
same,growth inhibition,[14]; at 33.0 µM,97% (active)
same,growth inhibition,[14]; at 100.0 µM,96% (active)
same,growth inhibition,[15]; [17],64%
same,growth inhibition,[15]; [18],98% (active)
same,growth inhibition,[15]; at 50.0 µM,91% (active)
same,growth inhibition,[16]; at 1.2 µM,-15%
same,growth inhibition,[16]; at 3.7 µM,-8%
same,growth inhibition,[16]; at 11.0 µM,90% (active)
same,growth inhibition,[16]; at 33.0 µM,98% (active)
same,growth inhibition,[16]; at 100.0 µM,97% (active)
